Compounds with a hit are over-represented: about 6.9% of the library has one in this group of screens.
Vif-APOBEC3G blk: blocks the Vif interaction with human APOBEC3G. HeLa A3G-eYFP + Vif (tagged APOBEC3G with the HIV-1 protein that degrades it), YFP fluorescence, overnight. Potency, µM (titrated, usually from 46.1 µM), without a hit: top-dose activity, negative = active, hits mostly inhibitors. 0.076% of 410,000 active. Q9HC16; also: potency is read from the fitted curve at half-maximal effect; % is scaled to controls: 0 for no effect and ±100 for the full control effect; nearly all actives have a fitted effect of over 60% in size
Target sequence (Q9HC16 whole entry, looked up): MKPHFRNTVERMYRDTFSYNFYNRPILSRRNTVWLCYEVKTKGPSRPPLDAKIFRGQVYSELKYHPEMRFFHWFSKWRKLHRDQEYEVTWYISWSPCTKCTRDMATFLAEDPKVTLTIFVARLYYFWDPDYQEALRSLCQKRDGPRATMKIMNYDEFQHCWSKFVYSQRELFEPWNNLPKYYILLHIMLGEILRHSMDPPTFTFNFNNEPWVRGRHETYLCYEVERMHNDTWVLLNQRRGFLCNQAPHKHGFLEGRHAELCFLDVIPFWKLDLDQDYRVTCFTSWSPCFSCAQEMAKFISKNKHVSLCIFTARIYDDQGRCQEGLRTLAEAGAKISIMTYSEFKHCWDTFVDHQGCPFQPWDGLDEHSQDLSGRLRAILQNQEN
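HeLa cells stably expressing Vif and C-terminally eYFP-tagged A3G, seeded overnight at 37 deg C, then exposed to compound by pintool overnight at 37 deg C. Rise in yellow fluorescence (Ex 488/Em 500-530, Acumen) marks blocked Vif-driven A3G degradation.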
MCF10A rereplic: induces DNA re-replication in MCF 10a normal breast cells | Potency, µM (series often up to 46.1 µM), for inactives: at the highest dose activity, positive = re-replication, most hits filed as activators | 2.9% of 350,000 active | AID 624296 | MCF 10A DNA re-replication, Hoechst nuclear intensity, 48 h; also: potency is read from the fitted curve at half-maximal effect; % of control where 0% means no effect; nearly all actives have a fitted effect of over 50% in size
IL-1B inflam inh: blocks inflammasome-driven IL-1 beta release. 4.7% of 360,000 active. THP-1 LPS/ATP IL-1B secretion, AlphaLISA, 16 h; active compounds read low. activity change, % at 57.5 µM; in the data active = activity change below about -50%; inconclusive = mostly about -30% to -49%; also: % is scaled to controls: 0 for no effect and ±100 for the full control effect
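THP-1 cells pretreated 1 hr with compounds (up to 57.5 uM final), then stimulated with LPS (250 ng/mL final) plus ATP (1.25 mM final); secreted IL-1B measured by AlphaLISA after 16 hr, decreased signal indicating inhibition.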
SW480 rerep: induces DNA re-replication in SW480 colon adenocarcinoma cells; Potency, µM (highest dose often 46.1 µM), without a hit: at the top dose re-replication activation, most hits filed as activators; 1.8% of 340,000 active; SW480 DNA re-replication, Hoechst DNA content imaging, 48 h; AID 624297; also: potency is read from the fitted curve at half-maximal effect; % of control where 0% means no effect; nearly all actives have a fitted effect of over 55% in size
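Compounds, transferred as 23 nL by pin tool, were incubated with cells for 48 hr; DNA content per nucleus was then quantified by Hoechst staining and fluorescence plate imaging.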
Giardia kill: Giardia lamblia killing; Giardia lamblia trophozoite viability; activity change, % at 7.66 µM, hits read low; 0.15% of 340,000 active; AID 540267; in the data active = activity change below about -80%; inconclusive = between about -30% and that limit;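 also: parasites exposed to compound for two days anaerobically before the ATP read; % is scaled to controls: 0 for no effect and ±100 for the full control effect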
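Trophozoites 100 cells/well + cpd; 48 hrs, 37 deg C, anaerobic. ATPLite 1-Step added, 15-30 min RT, luminescence read (ATP-based viability).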
Vif-APOBEC3F blk: Vif-A3F binding inhibition. HeLa A3F-eYFP + Vif (tagged APOBEC3F with the HIV-1 protein that degrades it), YFP fluorescence increase. Potency, µM (doses to about 46.1 µM), for the others: top-dose activity, negative = active. 0.2% of 390,000 active; also: potency is read from the fitted curve at half-maximal effect; % of control where 0% means no effect; nearly all actives have a fitted effect of over 65% in size
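HeLa cells stably expressing A3F-eYFP plus Vif, plated and incubated overnight at 37 deg C, then exposed to compounds overnight at 37 deg C. Blocked degradation read as raised yellow fluorescence (Ex 488/Em 500-530).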
The depositor's hits bear a star; ? = inconclusive; / = not tested or not shown; [ ] = another dose, or the depositor's remark. Unless noted, calls follow the shape of the dose curve; as a rule, active = well fitted curve in the direction sought with a large enough effect; inconclusive = small, poorly fitted or top-dose-only effect, or another doubt; inactive = no such curve, though single readings can be large; an effect the other way counts as inactive or inconclusive.

SMILES	Vif-APOBEC3G blk	MCF10A rereplic	IL-1B inflam inh	SW480 rerep	Giardia kill	Vif-APOBEC3F blk
Cc1ccccc1-c1nc2scc(CCNS(=O)(=O)c3ccccc3)n2n1	-0.2%	/	/	/	/	2.4%
CCOC(=O)c1ccccc1NC(=O)Cn1c(=O)n(CCC(=O)NCc2ccccc2OC)c(=O)c2ccccc21	-0.3%	/	/	/	/	0.6%
COc1cccc(/C(O)=C/c2nc3ccc(C(=O)NCCc4cccc(C)c4)cc3[nH]c2=O)c1	5.62µM*	?	0.0	/	27.9	?
COc1ccc(NC(=O)CCc2c(C)nc3nc(CNC(=O)OC(C)(C)C)nn3c2C)cc1OC	-3.8%	/	/	/	/	1.3%
O=C(CSc1ncnc2c1cnn2-c1ccccc1)Nc1ccccc1	0.1%	-8.2%	-58.3*	-3.5%	1.9	-4.4%
COc1ccc(/C=C2/SC(=S)N(Cc3ccccc3)C2=O)cc1O	-5.6%	?	?	-2.0%	22.9	-14.3%
O=C(Cc1ccc(F)cc1)Nc1cccc(-c2nc3cccnc3s2)c1	0.3%	/	/	/	/	-0.3%
CCN=c1scc(-c2ccccc2)n1/N=C/c1ccccn1	-9.8%	20.6µM*	-58.1*	-3.4%	?	5.1%
N#Cc1sc2nc(-c3ccccc3)cc(-c3ccco3)c2c1N	-25.6%	?	-9.1	?	-13.9	?
COc1ccc(COc2cc(-c3cccc(OC)c3)nc3ccc(NC(=O)c4ccc(N(C)C)cc4)cc23)cc1	?	5.8µM*	65.7	9.2µM*	-2.8	-1.5%
CCc1ccccc1NS(=O)(=O)c1ccc2c(c1)CC(=O)N2	-3.6%	/	/	/	/	-3.1%
CCN(CC)S(=O)(=O)c1ccc(C)c(NC(=S)N2CCN(c3ccccn3)CC2)c1	0.8%	-1.9%	-72.6*	-5.1%	2.9	1.1%
COCCCNC(=O)/C=C1\Sc2ccccc2N(Cc2ccccc2F)C1=O	-5.6%	?	-12.5	18.4µM*	0.0	3.3%
C=CCn1c(SCC(C)=O)nc2scc(-c3ccc(C)o3)c2c1=O	-7.6%	?	-21.3	-5.2%	-17.4	-6.9%
CC(C)c1ccc(/C=C2\SC(N3CCOCC3)=NC2=O)cc1	-1.6%	13.8%	-65.5*	4.3%	-10.1	-3.7%
Cc1cc(OCC(=O)Nc2nc3c(s2)CCCC3)cc(C)c1Cl	1.5%	/	/	/	/	-19.0%
CC(C)(C)C(=O)OCCNc1nc(-c2cccs2)nc2ccccc12	/	/	/	/	-29.1	/
Cc1ccc(-c2csc(-c3c[nH]c4ccccc34)n2)c(C)c1	-11.7%	14.6µM*	13.6	?	3.7	-2.4%
CC(C)=CCC/C(C)=C/CNC(=O)C[C@H]1C[C@H](C(=O)N2CCOCC2)[C@@]2(C)c3[nH]c4ccc(Cl)cc4c3CCN2C1=O	-16.3%	1.8%	-65.1*	0.0%	14.0	-3.0%
COc1ccccc1NC(=O)CSc1nnnn1-c1ccccc1OC	4.2%	0.651µM*	14.4	-32.6%	-14.5	-0.4%
COc1cccc(CNC23CC4CC(CC(C4)C2)C3)c1OCc1ccccc1	3.1%	29.5%	-96.5*	?	20.8	-8.5%
COc1cccc(NC(=O)c2c(-c3ccc(C)cc3)nnc3ccccc23)c1	0.1%	/	/	/	/	-1.7%
CC(C)(C)c1ccc(C(=O)CC(Sc2ccc(Cl)cc2)C(=O)O)cc1 (centres undefined)	?	23.1µM*	-96.5*	?	-0.9	-1.5%
CCN(Cc1nc2ccccc2c(=O)[nH]1)C(=O)COc1ccccc1Cc1ccccc1	-3.8%	?	-67.0*	?	-1.4	-2.1%
C=CCOc1c(Cl)cc(C(=S)N2CCCC2)cc1OCC	?	11.6µM*	2.2	?	-20.8	-0.6%
SMILES	Vif-APOBEC3G blk	MCF10A rereplic	IL-1B inflam inh	SW480 rerep	Giardia kill	Vif-APOBEC3F blk
NC(=O)c1ccsc1NC(=O)CCS(=O)(=O)c1ccccc1	-2.6%	10.9%	13.1	7.5%	-14.9	5.4%
O=C(NCCc1ccc(Cl)cc1)c1ccc2nc[nH]c2c1	0.0%	17.4%	6.3	-3.7%	-11.0	7.7%
C=CCn1c(=O)n(C2OC(CO)C(O)C2O)c2nc(N)[nH]c(=O)c21 (centres undefined)	/	3.1%	/	1.1%	/	/
COC(=O)[C@@]1(Cc2ccc(F)cc2)[C@H]2c3cc(C(=O)N4CCCC4)n(Cc4ccc(C)o4)c3C[C@H]2CN1C(=O)c1ccccc1	/	/	-86.9*	/	/	/
O=C(CCl)Nc1ccccc1Sc1ccc(Cl)cc1	-26.4%	14.6µM*	-100.1*	14.6µM*	-5.6	1.0%
Cc1cccn2c(=O)c3cc(C(=O)NC4CCCCC4C)n(C)c3nc12 (centres undefined)	-0.7%	14.6µM*	-17.3	20.6µM*	45.1	4.9%
CC(C)CCCCCCCCCCCCC(=O)NCC(=O)NC1C(C)OC(Nc2ncnc3nc[nH]c23)C(O)C1O (centres undefined)	-9.1%	22.5%	-93.0*	29.7%	4.0	-1.7%
Cc1cc(C(=O)Nc2sc3c(c2C#N)CCCC3)no1	?	?	-14.8	11.6µM*	-15.7	-0.2%
O=C(O)COc1ccc2oc3c(c2c1)CCCC3	-0.6%	2.06µM*	20.0	-24.8%	-8.0	4.3%
O=C(NCCc1ccc(Cl)cc1)C1COc2ccccc2C1 (centres undefined)	5.6%	/	/	/	/	1.8%
Cc1cc(NC(=O)CCc2nc3cccnc3n2-c2ccccc2)ccc1Br	-3.2%	/	/	/	/	-10.1%
CC(C)NC(=O)Cn1ncn2c(cc3cc(F)ccc32)c1=O	-1.4%	/	/	/	/	1.5%
CN(CCOc1ccc(Cl)cc1)C(=O)c1cc(-c2ccco2)nc2ccccc12	-0.9%	?	-80.9*	-27.8%	1.4	-6.8%
CCN(CC)C(=O)Cn1c(=O)cc(C)c2c(C)nn(-c3cccc(Cl)c3C)c21	0.7%	/	/	/	/	0.1%
COc1ccc(NC(=O)C(NC(=O)/C=C\c2ccc3c(c2)OCO3)c2ccccc2)cc1 (centres undefined)	?	/	/	/	/	-0.3%
CCc1noc(-c2ccc(NCc3ccccc3)c([N+](=O)[O-])c2)n1	0.7%	/	/	/	/	?
COc1ccc(Cn2ccc3nc(C)c(C(=O)N4CCN(c5cccc(OC)c5)CC4)cc3c2=O)cc1	-5.0%	/	/	/	/	1.0%
O=C(C=Cc1ccccc1F)c1ccccc1	-26.7%	/	-65.2*	/	/	/
c1ccc(CNc2nc(-c3cccnc3)nc3ccccc23)cc1	-21.8%	7.5%	-11.1	24.1%	-1.0	-11.9%
O=C(Cc1ccccc1F)Nc1nc(-c2ccc(F)c(F)c2)cs1	-1.1%	16.4µM*	-89.7*	?	-3.2	9.0%
CCCc1ccc(-c2cc(C(=O)N/N=C/c3ccc([N+](=O)[O-])o3)c3ccccc3n2)cc1	?	5.01µM*	-16.2	7.08µM*	-94.5*	-12.4%
CCCCCCn1c(SCC#N)nc2ccccc2c1=O	-2.7%	/	/	/	8.5	/

Assay outcomes from PubChem.
